# PubChem BioAssay (Tox21)
# Inconclusive results are not listed. Where a call stands in place of a potency, no number is given. Active and inactive are the calls of the source. The call rests on the fitted dose curve; in most records, active means well fitted cell-killing curve with a large enough effect in the repeat runs; inconclusive means weak or mixed curves, or effect the other way; inactive means flat fitted curve, though single readings scatter.
# Assay: cAMP Responsive Elements (CRE) small molecule agonists, cell-based qHTS assay: qHTS cell viability counter screen (AID 2060914); further: nearly all actives have a fitted effect of over 50% in size
# Details: CRE-bla HEK293T viability, CellTiter-Glo luminescence, 5 h; series mostly up to 92.4 µM
# Summary of the method: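 Cytotoxicity counter screen multiplexed with the CRE-bla reporter assay in HEK 293T cells: 3 h compound exposure at 37 °C, followed by CellTiter-Glo luminescence measured in the same wells.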
row,SMILES,Potency
1,O=C(Oc1ccccc1)c1ccc(O)cc1,inactive
2,CC(C)C(=O)OC(=O)C(C)C,inactive
3,CC(CNC1CCCCC1)OC(=O)c1ccccc1 (stereo not drawn),inactive
4,Cc1ccc([N+](=O)[O-])c(C)c1,inactive
5,O=C(O)CCCC(=O)O,inactive
6,CN1CC[C@H](c2c(O)cc(O)c3c(=O)cc(-c4ccccc4Cl)oc23)[C@H](O)C1,inactive
7,C#C[C@]1(O)CC[C@H]2[C@@H]3CCc4cc(OC)ccc4[C@H]3CC[C@@]21C,inactive
8,Nc1ccc(C(=O)O)cc1,inactive
9,CC12CC3CC(C)(C1)CC(N)(C3)C2,inactive
10,CNCc1ccccc1,inactive
11,CC(C)CC(C)CC(O)CC(C)C (stereo not drawn),inactive
12,CCOC(=O)Nc1ccc2c(c1)N(C(=O)CCN1CCOCC1)c1ccccc1S2,inactive
13,CC(C)(CCC(=O)O)C(=O)O,inactive
14,CC(=O)OC/C=C(\C)CCC=C(C)C,inactive
15,CC(C)CC(O)CC(C)C,inactive
16,CC1CC(=O)NN=C1c1ccc(NCC(C)(C)NCC(O)COc2cc(Cl)ccc2C#N)cc1 (stereo not drawn),inactive
17,Oc1ccc(-c2ccccc2)c(Cl)c1,inactive
18,O=C(O)Cn1c(C(=O)Nc2nc(-c3ccccc3Cl)cs2)cc2ccccc21,inactive
19,CC(=O)OCC(CCn1cnc2cnc(N)nc21)COC(C)=O,inactive
20,NC(=O)C1(N2CCCCC2)CCN(CCCN2c3ccccc3CCc3ccc(Cl)cc32)CC1,inactive
21,CCN(CC)C(C)=O,inactive
22,Cc1ccc(Cl)c(OCC(O)CNC(C)(C)C)c1 (stereo not drawn),inactive
23,NS(=O)(=O)c1cc2c(cc1Cl)CN(C1CCCCC1)C2=O,inactive
